# Assay outcomes: PubChem BioAssay, several laboratories
# MCL1-BIM inh = MCL1-BIM-BH3 interaction inhibition (human); Q07820; AID 2057; GST-MCL1 / FITC-Bim-BH3 fluorescence polarization; inhibition, % at 10.9 µM; 320,000 tested, 0.68% active;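 active means inhibition above the mean inhibition of all tested compounds plus 3 SD, set per campaign, cut at about 40% in these data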;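 further: 0% = DMSO wells and 100% = unlabeled Bim-BH3 peptide control; higher means more loss of mP so more displacement of Bim peptide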
# Target sequence (Q07820 whole entry, looked up): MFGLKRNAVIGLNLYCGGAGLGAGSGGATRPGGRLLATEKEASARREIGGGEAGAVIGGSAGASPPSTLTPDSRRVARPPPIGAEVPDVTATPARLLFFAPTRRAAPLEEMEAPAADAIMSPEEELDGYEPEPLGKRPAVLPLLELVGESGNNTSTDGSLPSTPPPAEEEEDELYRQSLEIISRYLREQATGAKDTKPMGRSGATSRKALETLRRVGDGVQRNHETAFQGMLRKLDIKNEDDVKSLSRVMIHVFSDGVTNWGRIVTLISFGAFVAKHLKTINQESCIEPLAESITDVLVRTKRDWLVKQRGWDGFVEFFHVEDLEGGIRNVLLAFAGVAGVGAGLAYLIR
# Mcl1-Bid inh = disrupts binding of human Mcl-1 to Bid peptide | 220,000 tested, 0.97% active | inhibition, % at 21.7 µM | TR-FRET Mcl-1/Bid-Dy647 peptide binding, 1536-well;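 active means compounds that cut the binding signal by more than half at the single screening dose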;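 further: His-tagged Mcl-1 with europium anti-His antibody binding Bid BH3 peptide; 0% = Mcl-1 plus peptide wells and 100% = peptide-only wells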
# Mcl1 Noxa PPI = Mcl-1/Noxa interaction inhibition. TR-FRET Mcl-1/Noxa peptide binding, 2 h. Q07820. inhibition, % at 21.7 µM. 220,000 tested, 1.5% active;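 active means compounds that cut the protein-peptide binding signal by more than 50% relative to plate controls in a single-dose test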;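 further: His-tagged Mcl-1 with rhodamine Noxa BH3 peptide and terbium anti-His antibody; 0% = Mcl-1 plus Noxa peptide wells and 100% = peptide-only wells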
# 14-3-3 Bad PPI = disrupts binding of bovine 14-3-3 zeta to phospho-Bad peptide | AID 781 | inhibition, % at 21.7 µM | TR-FRET 14-3-3zeta/Dy647-pBad peptide displacement, 1 h | 220,000 tested, 0.71% active;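 active means inhibition above about 70%, limit read from the data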;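 further: 0% = full 14-3-3 plus peptide FRET controls and 100% = background without 14-3-3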
# Target sequence (P63103 whole entry, looked up): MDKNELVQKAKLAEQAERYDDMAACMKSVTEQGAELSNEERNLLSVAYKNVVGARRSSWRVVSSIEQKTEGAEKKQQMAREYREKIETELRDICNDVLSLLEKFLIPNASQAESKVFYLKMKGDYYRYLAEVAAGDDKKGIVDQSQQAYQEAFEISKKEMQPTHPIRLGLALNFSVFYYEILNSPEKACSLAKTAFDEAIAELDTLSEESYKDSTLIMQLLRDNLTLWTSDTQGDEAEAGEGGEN
# Mcl-1 Bim block = human Bim-Mcl-1 interaction inhibition; inhibition, % at 10 µM; 190,000 tested, 0.1% active; Q07820; Bead-based flow cytometry, Bim peptide-Mcl-1 binding; in the data active means inhibition above about 40%;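 further: 0% = no compound tracer wells and 100% = peptide blocker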
# eIF4E-4G inh = inhibitors of eIF4E and eIF4G interaction in translation initiation; P63073+Q04637; TR-FRET eIF4E-eIF4GI(517-606) binding, 2 h; inhibition, % at 21.7 µM; 220,000 tested, 0.37% active;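 active means inhibition above about 30%, limit read from the data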;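 further: 0% = full FRET control wells and 100% = background wells lacking eIF4GI fragment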
# * marks the source's active call; other numbers are inactive results; / = no result given; [ ] = remark or other dose. In the library only some 2.6% were active in any assay of this set; here they are far more common.
SMILES,MCL1-BIM inh,Mcl1-Bid inh,Mcl1 Noxa PPI,14-3-3 Bad PPI,Mcl-1 Bim block,eIF4E-4G inh
COc1cccc2[nH]c(C(=O)NCc3ccccc3)cc12,0,/,/,/,/,/
COc1ccc(C(=O)CN2Cc3ccccc3C2=N)cc1,1,-42,9,5,/,5
COc1cc2cc(C(c3nnnn3C3CCCCC3)N(C)C3CCCCC3)c(=O)[nH]c2cc1OC (configuration not stated),2,14,6,-1,-4,2
O=S(=O)(NCc1ccc(F)cc1)c1ccccc1Br,2,/,/,/,/,/
CCOc1ccccc1NC(=O)/C=C/C(N)=O,2,17,98*,21,-4,6
Cc1ncc(CO)c(/C=N/NC(=S)Nc2ccc(Cl)c(Cl)c2)c1O,-17,-61,71*,-15,-1,2
Cc1cc(C(=O)CSc2nc(N)cc(=O)[nH]2)ccc1F,10,/,/,/,/,/
CCOc1cc(/C=N/NC(=O)c2ccc(-c3csc(Nc4ccc(C)cc4)n3)cc2)ccc1OCC(=O)O,/,-2,86*,75*,1,31*
COCCn1nnnc1C(c1ccccc1OC)N1CCN(c2ccccc2F)CC1 (configuration not stated),5,2,17,74*,0,9
Cc1ccc(S(=O)(=O)N2CCC(=O)N(C(COCc3cccc(C(F)(F)F)c3)C(C)C)CC2)cc1 (configuration not stated),4,7,6,1,0,-3
Cc1nc2sc(C(c3cccs3)N3CCN(c4ccccc4)CC3)c(O)n2n1 (configuration not stated),3,/,/,/,/,/
CCS(=O)(=O)C1=NN2C(=N)/C(=C\c3ccc(SCc4ccco4)o3)C(=O)N=C2S1,/,12,80*,24,5,7
CCCCN(C)C(=O)c1coc(=O)c2ccccc12,4,94*,-16,/,-1,/
Cc1ccc(-n2c(-c3ccccc3)c[n+]3c2CCC3)cc1,3,-11,51*,-6,-1,-1
Cc1cc2nc3ccc(=[N+](C)C)cc-3sc2cc1N,/,-76,51*,-125,/,-40
Clc1ccc(NCc2ccsc2)cc1,-8,/,/,/,/,/
Cc1ccccc1SCC(=O)OCC(=O)Nc1ccc(N(C)C)cc1,4,-6,61*,4,1,13
O=C(CSc1nc2scc(-c3ccco3)c2c(=O)n1-c1ccccc1)NCC1CCCO1 (configuration not stated),3,3,56*,-5,-1,6
CCCOc1ncnc2c1[nH]c1ccccc12,-1,-18,86*,-4,0,13
COc1ccc(C(=O)Nc2cccc(/C=C/c3nc4ccccc4c(=O)[nH]3)c2)cc1,-13,43,57*,41,/,-16
Cc1ccc(CSc2[nH]c(=O)ncc2C)cc1,-2,/,/,/,/,/
CC(C)C[C@H](NC(=O)N1CCn2c1nc1ccccc12)C(=O)N[C@H](Cc1ccccc1)C(=O)O,4,/,/,/,/,/
Oc1ccccc1-c1cc(-c2ccco2)[nH]n1,-2,-24,48,-15,-4,3
O=C1N=C2N(CCN3CCCCC3)c3ccccc3N2/C1=C\c1ccc([N+](=O)[O-])o1,/,83*,12,88*,0,12
CCn1c(O)c(C#N)c(C)cc1=O,-2,-24,28,-16,/,0
SMILES,MCL1-BIM inh,Mcl1-Bid inh,Mcl1 Noxa PPI,14-3-3 Bad PPI,Mcl-1 Bim block,eIF4E-4G inh
O=C(NCc1ccc2c(c1)OCO2)c1cc2c(s1)CSC2,3,-25,21,-10,-2,8
CC(=O)OCCn1c2nc(=O)[nH]c(=O)c-2nc2cc(C)c(C)cc21,/,96*,14,64,/,8
NC(=O)CC1Nc2cccc3cccc(c23)NC1=O (configuration not stated),32,-105,42,9,-2,-1
CN1CCc2c(sc(NC(=O)c3cc4cc([N+](=O)[O-])ccc4s3)c2C(N)=O)C1,/,-23,4,72*,1,-9
C=C1CC(C(=O)N/N=C/c2ccccc2)C1,-5,-15,-1,11,-26,21
C/C(=C\c1ccco1)C1C(C#N)=C(N)Oc2n[nH]c(-c3ccccc3)c21 (configuration not stated),2,5,69*,-15,2,4
CCOC(=O)C1=C(C)Nc2ccccc2N=C1NC(=O)c1cc(C)on1,3,/,/,/,/,/
COc1cc2[nH]c(=S)nc(NCCc3ccc(C)cc3)c2cc1OC,/,-41,20,3,16,-1
N#C/C(=C/c1ccc(-c2ccccc2[N+](=O)[O-])o1)C(N)=O,1,-37,23,-24,2,3
CCN(CC)CCn1c2ccccc2c2nc(C)sc21,-2,-23,34,82*,2,13
COc1ccc(C(=O)NCC(=O)OCC(=O)Nc2ncc(Cl)cc2Cl)cc1[N+](=O)[O-],26,/,/,/,/,/
CCCCN1C(=O)C(=O)N(CC(=O)NC2CCCc3ccccc32)C1=O (configuration not stated),0,-23,4,-1,-1,-3
O=C1NC(=Nc2ccccc2)/C(=C/c2ccco2)S1,47*,-32,47,5,-3,-6
CCOc1ccc(-n2c(SCC(=O)Nc3ccc(CC)cc3)nc3n[nH]c(C)c3c2=N)cc1,0,59*,59*,25,2,7
COc1ccc(N2CCN(C(=O)c3ccc(CSc4ccccc4)cc3)CC2)cc1,-1,-17,96*,7,-2,-4
O=C(CSc1nc2ccccc2n1CCc1ccccc1)c1ccc(O)c(O)c1,/,52*,102*,94*,-3,62*
CCOC(=O)c1c(NC(=O)Cn2c(C)nc3ccccc32)sc2c1CCC2,4,-18,-19,-5,1,-7
O=C(O)COc1ccccc1O,7,-19,52*,20,-2,16
COc1ccc2[nH]c3c(=O)n(Cc4ccc(C(=O)NCC5CCCO5)cc4)c(=S)[nH]c3c2c1 (configuration not stated),-21,-31,62*,-2,-1,18
Cn1ncc(Cl)c1C(=O)NC(=S)Nc1sc2c(c1C#N)CCCCC2,8,-13,/,-2,-7,3
Cc1cc(C(=O)N2CCOCC2)n(-c2ccccc2)n1,15,51*,20,-20,0,4
CCOc1ccc(C(=O)OCn2nnc3ccccc3c2=O)cc1OC,3,-35,-11,-2,-10,-3
O=C1N=c2ccccc2=C1c1c(O)n(-c2cccc(F)c2)[nH]c1=O,23,73*,102*,34,-10,16
CCC(C)NCCOCCSc1ccc(Cl)cc1 (configuration not stated),5,52*,4,52,-5,-5
